What was measured:
Experiment in all cases: DAPPL (digital affinity profiling via proximity ligation, sequencing); 10 mM Tris-HCl pH 7.5, 50 mM NaCl, 1 mM DTT, 4% glycerol, room temperature, 30 min; GST-TFs on glutathione beads, 16-mer random dsDNA library, 0.1% formaldehyde crosslink after washing; high values mean tight binding
FEV = biological target: T1, FEV (Homo sapiens, UniProt Q99581 1-238); conditions: protein: recombinant; tags: N-terminal GST; dsDNA, one strand shown
T1 sequence: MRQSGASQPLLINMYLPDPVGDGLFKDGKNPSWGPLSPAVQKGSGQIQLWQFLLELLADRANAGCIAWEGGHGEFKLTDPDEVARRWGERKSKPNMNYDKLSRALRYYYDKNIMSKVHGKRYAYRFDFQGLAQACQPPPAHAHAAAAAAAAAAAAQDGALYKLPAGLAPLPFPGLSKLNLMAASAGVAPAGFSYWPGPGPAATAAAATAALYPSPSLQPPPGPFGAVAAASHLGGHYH
Outline: (§1)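 Human transcription factors fused to GST were expressed in yeast, captured on glutathione beads, given DNA barcodes and pooled with a GST-only negative control. Pools were incubated with 200 nmole of a 16-mer random double-stranded DNA library in Tris/NaCl/DTT/glycerol buffer at room temperature for 30 min. They were then washed, crosslinked with 0.1% formaldehyde, proximity-ligated (BsaI/T4 ligase, 1 h, 37 °C), PCR-amplified and sequenced on an Illumina NextSeq500. Binding signal is each 6-mer's read frequency for a factor divided by its frequency for the GST control.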

ETV5 = ETV5 (Homo sapiens, UniProt P41161 1-510); conditions: protein: recombinant; tags: N-terminal GST; dsDNA, one strand shown
ETV5, sequence (P41161 whole entry): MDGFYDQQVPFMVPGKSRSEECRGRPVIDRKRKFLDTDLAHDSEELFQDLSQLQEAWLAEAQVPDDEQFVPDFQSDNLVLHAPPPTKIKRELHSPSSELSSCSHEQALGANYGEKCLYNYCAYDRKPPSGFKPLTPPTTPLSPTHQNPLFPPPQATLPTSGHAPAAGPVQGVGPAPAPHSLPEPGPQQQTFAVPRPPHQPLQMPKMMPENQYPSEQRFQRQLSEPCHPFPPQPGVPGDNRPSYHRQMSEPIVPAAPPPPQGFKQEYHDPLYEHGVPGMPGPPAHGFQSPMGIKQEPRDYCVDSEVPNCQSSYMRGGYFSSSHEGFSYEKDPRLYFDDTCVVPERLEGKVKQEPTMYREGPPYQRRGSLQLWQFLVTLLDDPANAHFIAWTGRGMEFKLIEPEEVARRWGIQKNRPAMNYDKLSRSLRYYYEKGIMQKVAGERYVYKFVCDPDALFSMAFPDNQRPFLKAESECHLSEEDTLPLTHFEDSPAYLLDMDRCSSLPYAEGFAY
Outline: as §1

HSF1 = HSF1 (Homo sapiens, UniProt Q00613 1-529); conditions: protein: recombinant; tags: N-terminal GST; chain copies: 3; dsDNA, one strand shown
HSF1, sequence (Q00613 whole entry): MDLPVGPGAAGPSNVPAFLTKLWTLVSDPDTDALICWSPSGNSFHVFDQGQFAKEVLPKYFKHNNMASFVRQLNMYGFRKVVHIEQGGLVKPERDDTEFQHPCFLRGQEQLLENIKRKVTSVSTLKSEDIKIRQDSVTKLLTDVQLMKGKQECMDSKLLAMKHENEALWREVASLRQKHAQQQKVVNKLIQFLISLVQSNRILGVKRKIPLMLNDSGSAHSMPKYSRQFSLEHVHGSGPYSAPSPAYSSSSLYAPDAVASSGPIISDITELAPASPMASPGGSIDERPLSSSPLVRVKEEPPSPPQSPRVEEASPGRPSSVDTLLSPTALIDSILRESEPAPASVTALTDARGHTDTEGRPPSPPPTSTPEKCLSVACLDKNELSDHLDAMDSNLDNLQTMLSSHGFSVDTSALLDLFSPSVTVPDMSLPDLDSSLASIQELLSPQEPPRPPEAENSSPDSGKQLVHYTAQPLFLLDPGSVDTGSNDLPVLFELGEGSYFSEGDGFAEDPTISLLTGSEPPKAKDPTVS
Outline: as §1

SPIC = biological target: T2, SPIC (Homo sapiens, UniProt Q8N5J4 1-248); conditions: protein: recombinant; tags: N-terminal GST; dsDNA, one strand shown
T2 sequence: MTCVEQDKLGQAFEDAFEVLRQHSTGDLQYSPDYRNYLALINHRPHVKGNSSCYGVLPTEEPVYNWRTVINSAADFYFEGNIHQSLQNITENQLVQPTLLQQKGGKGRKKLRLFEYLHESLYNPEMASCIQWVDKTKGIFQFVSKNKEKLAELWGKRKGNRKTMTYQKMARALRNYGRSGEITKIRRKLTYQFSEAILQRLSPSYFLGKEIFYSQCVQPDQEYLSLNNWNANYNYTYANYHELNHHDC
Outline: as §1

ELF4 = ELF4 (Homo sapiens, UniProt Q99607 1-663); conditions: protein: recombinant; tags: N-terminal GST; dsDNA, one strand shown
ELF4, sequence (Q99607 whole entry): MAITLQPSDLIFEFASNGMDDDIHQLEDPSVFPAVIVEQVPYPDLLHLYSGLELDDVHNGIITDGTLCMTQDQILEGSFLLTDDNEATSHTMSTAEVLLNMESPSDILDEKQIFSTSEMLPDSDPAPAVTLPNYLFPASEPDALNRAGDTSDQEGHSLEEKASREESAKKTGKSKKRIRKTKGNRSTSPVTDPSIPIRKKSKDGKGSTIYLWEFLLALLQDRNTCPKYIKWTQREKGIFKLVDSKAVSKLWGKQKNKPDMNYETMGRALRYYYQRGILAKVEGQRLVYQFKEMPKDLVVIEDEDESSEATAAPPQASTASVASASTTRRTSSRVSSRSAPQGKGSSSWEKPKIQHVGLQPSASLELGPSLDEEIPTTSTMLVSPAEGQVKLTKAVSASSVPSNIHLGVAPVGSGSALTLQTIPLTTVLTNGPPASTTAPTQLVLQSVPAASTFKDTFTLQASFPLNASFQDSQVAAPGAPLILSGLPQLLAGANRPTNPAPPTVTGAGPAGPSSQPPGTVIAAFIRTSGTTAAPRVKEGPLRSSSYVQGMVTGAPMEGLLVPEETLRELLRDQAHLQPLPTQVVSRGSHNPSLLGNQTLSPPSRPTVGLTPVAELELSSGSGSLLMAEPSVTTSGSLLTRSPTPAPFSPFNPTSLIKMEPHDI
Outline: as §1

ELK4 = biological target: T3, ELK4 (Homo sapiens, UniProt P28324-2 1-405); conditions: protein: recombinant; tags: N-terminal GST; dsDNA, one strand shown
T3 sequence: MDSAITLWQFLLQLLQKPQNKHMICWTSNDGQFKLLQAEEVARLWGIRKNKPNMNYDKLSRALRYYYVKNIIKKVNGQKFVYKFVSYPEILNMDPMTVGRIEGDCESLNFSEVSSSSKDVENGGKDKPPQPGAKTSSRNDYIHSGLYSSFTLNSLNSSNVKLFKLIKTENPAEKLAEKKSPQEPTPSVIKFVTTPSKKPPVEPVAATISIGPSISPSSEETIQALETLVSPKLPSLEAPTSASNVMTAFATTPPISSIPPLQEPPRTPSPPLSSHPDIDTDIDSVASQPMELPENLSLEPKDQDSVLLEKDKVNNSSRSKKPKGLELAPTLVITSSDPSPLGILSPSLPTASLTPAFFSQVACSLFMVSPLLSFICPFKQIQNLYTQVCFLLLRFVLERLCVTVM
Outline: as §1

ETV2 = biological target: T4, ETV2 (Homo sapiens, UniProt O00321 1-342); conditions: protein: recombinant; tags: N-terminal GST; dsDNA, one strand shown
T4 sequence: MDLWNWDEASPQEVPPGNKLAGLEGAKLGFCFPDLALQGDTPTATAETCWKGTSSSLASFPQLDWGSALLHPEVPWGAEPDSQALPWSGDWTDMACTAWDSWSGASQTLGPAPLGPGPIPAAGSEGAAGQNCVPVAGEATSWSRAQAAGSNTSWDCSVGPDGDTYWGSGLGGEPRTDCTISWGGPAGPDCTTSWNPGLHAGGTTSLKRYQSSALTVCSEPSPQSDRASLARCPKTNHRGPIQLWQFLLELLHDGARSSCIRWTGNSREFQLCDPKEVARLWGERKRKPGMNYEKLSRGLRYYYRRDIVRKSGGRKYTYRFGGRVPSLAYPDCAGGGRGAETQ
Outline: as §1

ELF3 = biological target: T5, ELF3 (Homo sapiens, UniProt P78545 1-371); conditions: protein: recombinant; tags: N-terminal GST; dsDNA, one strand shown
T5 sequence: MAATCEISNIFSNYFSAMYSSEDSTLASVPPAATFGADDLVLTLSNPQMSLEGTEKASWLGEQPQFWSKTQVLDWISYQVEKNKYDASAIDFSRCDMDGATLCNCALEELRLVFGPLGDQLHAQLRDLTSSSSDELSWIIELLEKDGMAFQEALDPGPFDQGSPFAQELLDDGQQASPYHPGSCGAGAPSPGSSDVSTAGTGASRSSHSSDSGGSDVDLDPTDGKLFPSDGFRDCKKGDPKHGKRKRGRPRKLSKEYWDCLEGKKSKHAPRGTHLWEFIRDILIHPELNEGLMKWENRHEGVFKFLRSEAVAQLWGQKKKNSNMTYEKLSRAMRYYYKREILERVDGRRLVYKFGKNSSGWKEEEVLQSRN
Outline: as §1

CRX = CRX (Homo sapiens, UniProt O43186 1-299); conditions: protein: recombinant; tags: N-terminal GST; dsDNA, one strand shown
CRX, sequence (O43186 whole entry): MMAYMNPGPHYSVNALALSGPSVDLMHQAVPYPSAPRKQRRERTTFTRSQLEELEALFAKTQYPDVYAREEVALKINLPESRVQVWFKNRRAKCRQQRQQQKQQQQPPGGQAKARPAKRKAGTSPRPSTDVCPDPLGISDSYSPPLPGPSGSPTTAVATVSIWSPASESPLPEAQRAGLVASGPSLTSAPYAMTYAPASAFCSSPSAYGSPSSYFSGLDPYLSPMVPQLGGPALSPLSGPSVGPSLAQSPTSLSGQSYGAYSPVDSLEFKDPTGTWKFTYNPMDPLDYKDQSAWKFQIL
Outline: as §1

ETV1 = ETV1 (Homo sapiens, UniProt P50549 1-477); conditions: protein: recombinant; tags: N-terminal GST; dsDNA, one strand shown
ETV1, sequence (P50549 whole entry): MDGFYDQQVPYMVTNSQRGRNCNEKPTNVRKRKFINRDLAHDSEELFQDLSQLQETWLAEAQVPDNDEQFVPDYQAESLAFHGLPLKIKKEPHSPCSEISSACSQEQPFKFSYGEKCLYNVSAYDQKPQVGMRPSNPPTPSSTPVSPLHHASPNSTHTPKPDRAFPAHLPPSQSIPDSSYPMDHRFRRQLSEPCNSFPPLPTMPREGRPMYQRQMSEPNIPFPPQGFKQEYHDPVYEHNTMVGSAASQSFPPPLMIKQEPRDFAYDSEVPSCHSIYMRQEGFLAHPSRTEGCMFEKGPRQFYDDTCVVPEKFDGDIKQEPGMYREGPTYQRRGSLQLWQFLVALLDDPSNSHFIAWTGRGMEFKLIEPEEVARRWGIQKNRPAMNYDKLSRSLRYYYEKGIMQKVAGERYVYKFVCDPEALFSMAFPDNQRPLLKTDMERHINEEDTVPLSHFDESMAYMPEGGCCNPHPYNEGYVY
Outline: as §1

ERF = biological target: T6, ERF (Homo sapiens, UniProt P50548 1-548); conditions: protein: recombinant; tags: N-terminal GST; dsDNA, one strand shown
T6 sequence: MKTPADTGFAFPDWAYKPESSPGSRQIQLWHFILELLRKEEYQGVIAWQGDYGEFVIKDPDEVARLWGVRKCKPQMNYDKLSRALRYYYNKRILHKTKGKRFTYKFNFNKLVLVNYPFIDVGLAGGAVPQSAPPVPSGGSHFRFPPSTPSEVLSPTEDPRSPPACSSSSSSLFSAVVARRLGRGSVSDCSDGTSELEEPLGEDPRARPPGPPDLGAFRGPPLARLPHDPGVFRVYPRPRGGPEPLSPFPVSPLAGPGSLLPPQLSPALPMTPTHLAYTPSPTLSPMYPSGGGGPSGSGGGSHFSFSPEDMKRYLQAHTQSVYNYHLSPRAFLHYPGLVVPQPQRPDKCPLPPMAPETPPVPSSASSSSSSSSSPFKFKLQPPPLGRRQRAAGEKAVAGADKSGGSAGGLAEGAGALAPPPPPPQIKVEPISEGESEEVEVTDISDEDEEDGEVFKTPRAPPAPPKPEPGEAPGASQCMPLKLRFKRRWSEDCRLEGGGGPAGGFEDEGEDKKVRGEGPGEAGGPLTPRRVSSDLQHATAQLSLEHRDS
Outline: as §1

ETV3L = biological target: T7, ETV3L (Homo sapiens, UniProt Q6ZN32 1-361); conditions: protein: recombinant; tags: N-terminal GST; dsDNA, one strand shown
T7 sequence: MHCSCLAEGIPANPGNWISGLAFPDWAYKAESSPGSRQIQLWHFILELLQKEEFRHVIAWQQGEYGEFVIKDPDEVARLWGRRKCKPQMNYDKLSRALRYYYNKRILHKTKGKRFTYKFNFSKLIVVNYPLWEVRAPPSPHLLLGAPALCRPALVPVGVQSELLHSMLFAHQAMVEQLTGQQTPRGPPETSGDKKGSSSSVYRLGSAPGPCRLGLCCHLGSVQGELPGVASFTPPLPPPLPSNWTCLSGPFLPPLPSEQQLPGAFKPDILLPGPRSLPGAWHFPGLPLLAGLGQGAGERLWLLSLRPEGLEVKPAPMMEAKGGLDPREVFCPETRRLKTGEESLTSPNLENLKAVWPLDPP
Outline: as §1

ETS2 = biological target: T8, ETS2 (Homo sapiens, UniProt P15036 1-469); conditions: protein: recombinant; tags: N-terminal GST; dsDNA, one strand shown
T8 sequence: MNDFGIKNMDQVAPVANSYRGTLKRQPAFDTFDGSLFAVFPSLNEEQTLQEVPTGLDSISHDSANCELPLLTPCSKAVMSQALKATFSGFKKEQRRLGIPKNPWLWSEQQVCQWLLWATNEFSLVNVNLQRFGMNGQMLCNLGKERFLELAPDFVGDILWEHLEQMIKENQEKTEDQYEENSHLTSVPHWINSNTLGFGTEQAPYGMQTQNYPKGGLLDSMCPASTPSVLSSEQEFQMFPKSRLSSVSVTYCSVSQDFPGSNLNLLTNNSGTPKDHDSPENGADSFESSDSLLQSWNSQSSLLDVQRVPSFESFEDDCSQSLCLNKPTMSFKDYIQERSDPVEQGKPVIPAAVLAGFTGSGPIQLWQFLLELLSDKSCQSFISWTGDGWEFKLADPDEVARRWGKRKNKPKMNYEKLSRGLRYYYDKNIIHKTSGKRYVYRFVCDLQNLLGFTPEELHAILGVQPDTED
Outline: as §1

SPDEF = biological target: T9, SPDEF (Homo sapiens, UniProt O95238 1-335); conditions: protein: recombinant; tags: N-terminal GST; dsDNA, one strand shown
T9 sequence: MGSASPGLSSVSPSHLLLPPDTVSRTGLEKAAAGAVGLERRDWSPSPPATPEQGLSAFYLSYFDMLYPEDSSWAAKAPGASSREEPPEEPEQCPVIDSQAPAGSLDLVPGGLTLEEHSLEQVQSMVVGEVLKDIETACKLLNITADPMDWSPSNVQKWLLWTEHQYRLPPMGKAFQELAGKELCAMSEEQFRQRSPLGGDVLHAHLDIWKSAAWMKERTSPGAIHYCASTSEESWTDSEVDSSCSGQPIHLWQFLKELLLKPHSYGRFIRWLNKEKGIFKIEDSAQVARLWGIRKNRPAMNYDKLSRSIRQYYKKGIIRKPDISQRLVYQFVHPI
Outline: as §1

ETV7 = biological target: T10, ETV7 (Homo sapiens, UniProt Q9Y603 1-341); conditions: protein: recombinant; tags: N-terminal GST; dsDNA, one strand shown
T10 sequence: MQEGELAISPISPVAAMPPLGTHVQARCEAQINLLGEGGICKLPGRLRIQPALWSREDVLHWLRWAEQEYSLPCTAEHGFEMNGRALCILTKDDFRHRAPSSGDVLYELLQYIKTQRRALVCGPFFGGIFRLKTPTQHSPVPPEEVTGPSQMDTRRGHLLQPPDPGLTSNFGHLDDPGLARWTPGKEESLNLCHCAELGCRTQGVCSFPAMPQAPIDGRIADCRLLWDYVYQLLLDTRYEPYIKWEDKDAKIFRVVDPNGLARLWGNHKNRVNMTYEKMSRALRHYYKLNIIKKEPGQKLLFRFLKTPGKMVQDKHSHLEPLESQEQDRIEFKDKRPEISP
Outline: as §1

ELF5 = biological target: T11, ELF5 (Homo sapiens, UniProt Q9UKW6-2 1-255); conditions: protein: recombinant; tags: N-terminal GST; dsDNA, one strand shown
T11 sequence: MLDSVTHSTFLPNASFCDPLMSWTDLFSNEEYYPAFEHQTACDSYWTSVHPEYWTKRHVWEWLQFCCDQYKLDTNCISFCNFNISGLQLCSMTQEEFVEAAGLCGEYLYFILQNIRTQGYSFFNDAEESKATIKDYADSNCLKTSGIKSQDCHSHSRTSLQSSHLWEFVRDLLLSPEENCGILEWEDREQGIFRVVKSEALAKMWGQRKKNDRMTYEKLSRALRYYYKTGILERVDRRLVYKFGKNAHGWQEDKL
Outline: as §1

ETV3 = biological target: T12, ETV3 (Homo sapiens, UniProt P41162-2 1-143); conditions: protein: recombinant; tags: N-terminal GST; dsDNA, one strand shown
T12 sequence: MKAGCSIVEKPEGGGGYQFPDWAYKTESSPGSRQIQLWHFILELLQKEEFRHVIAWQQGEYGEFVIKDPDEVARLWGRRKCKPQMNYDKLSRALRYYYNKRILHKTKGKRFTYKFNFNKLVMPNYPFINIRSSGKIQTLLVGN
Outline: as §1

ETV6 = ETV6 (Homo sapiens, UniProt P41212 1-452); conditions: protein: recombinant; tags: N-terminal GST; dsDNA, one strand shown
ETV6, sequence (P41212 whole entry): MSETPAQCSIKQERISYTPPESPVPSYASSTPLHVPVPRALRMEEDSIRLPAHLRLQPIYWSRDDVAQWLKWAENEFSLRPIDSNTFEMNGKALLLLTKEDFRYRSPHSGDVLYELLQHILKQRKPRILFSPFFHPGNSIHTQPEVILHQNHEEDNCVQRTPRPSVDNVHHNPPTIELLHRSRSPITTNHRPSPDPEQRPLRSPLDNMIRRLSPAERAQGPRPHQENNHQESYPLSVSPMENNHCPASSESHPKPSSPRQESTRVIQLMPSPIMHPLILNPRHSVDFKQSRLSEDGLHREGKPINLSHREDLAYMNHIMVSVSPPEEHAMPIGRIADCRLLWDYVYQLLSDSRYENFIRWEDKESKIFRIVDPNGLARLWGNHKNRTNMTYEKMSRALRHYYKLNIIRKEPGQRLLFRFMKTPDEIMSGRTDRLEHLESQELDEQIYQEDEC
Outline: as §1

## CAATAC
FEV
  binding signal: 1.27 fold enrichment (6-mer frequency, TF over GST control)
ETV5
  binding signal: 1.26 fold enrichment (6-mer frequency, TF over GST control)
HSF1
  binding signal: 1.07 fold enrichment (6-mer frequency, TF over GST control)
SPIC
  binding signal: 1.16 fold enrichment (6-mer frequency, TF over GST control)
ELF4
  binding signal: 1.23 fold enrichment (6-mer frequency, TF over GST control)
ELK4
  binding signal: 1.39 fold enrichment (6-mer frequency, TF over GST control)
ETV2
  binding signal: 1.22 fold enrichment (6-mer frequency, TF over GST control)
ELF3
  binding signal: 1.29 fold enrichment (6-mer frequency, TF over GST control)
CRX
  binding signal: 1.04 fold enrichment (6-mer frequency, TF over GST control)
ETV1
  binding signal: 1.3 fold enrichment (6-mer frequency, TF over GST control)
ERF
  binding signal: 1.38 fold enrichment (6-mer frequency, TF over GST control)
ETV3L
  binding signal: 1.3 fold enrichment (6-mer frequency, TF over GST control)
ETS2
  binding signal: 1.22 fold enrichment (6-mer frequency, TF over GST control)
SPDEF
  binding signal: 1.23 fold enrichment (6-mer frequency, TF over GST control)
ETV7
  binding signal: 1.35 fold enrichment (6-mer frequency, TF over GST control)
ELF5
  binding signal: 1.18 fold enrichment (6-mer frequency, TF over GST control)
ETV3
  binding signal: 1.29 fold enrichment (6-mer frequency, TF over GST control)
ETV6
  binding signal: 1.22 fold enrichment (6-mer frequency, TF over GST control)
